Holding throughout (assay): NCI-60 one-dose screen, 48 h (100 = growth as untreated, 0 = no growth, -100 = all killed)
Settings in all cases: 10 µM unless noted

Experiment [1] has as its system NCI-H23 lung.
Experiment [2] has as its system NCI-H226 lung.
The subject of experiment [3] is NCI-H322M lung.
Experiment [4] relates to HOP-62 NSCLC.
Experiment [5] concerns NCI-H460 lung.
Experiment [6] deals with HOP-92 NSCLC.
Experiment [7] has as its system NCI-H522 lung.
For experiment [8], the system named is A549/ATCC NSCLC.
For experiment [9], the system named is 786-0 renal.
Experiment [10] deals with COLO 205 colon.

The panel holds about 83,000 compounds, 20% with a hit somewhere; the sample as a whole holds those more often.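 For each line, cells grew in 96-well plates with the test compound present at a single concentration for 48 hours.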 Values without a mark were called inactive. Active and inactive are the calls of the source. The calls were made as follows: active = growth percent below 10; inactive = the rest.

On to `COc1ccc(O)c(-c2cc(-c3ccc(Cl)cc3)c(C#N)c(=O)[nH]2)c1`, for which the growth in [1] is 69.6%; in experiment [2], 89.1%; in [3], 101%; in [4], 64%; in [5] it was 69.3%; in experiment [6], 36%. Moreover, the results for the growth in [7], in [8] and in experiment [9] were 36.8%, 86.7% and 68.3%, respectively.

Take `Oc1ccc(CCC2CCCC(CCc3ccc(OCCF)cc3)N2)cc1` (configuration not stated): the growth is 87.3% in experiment [1]; 99.3% in experiment [2]; 106% in experiment [3]; 95.6% in experiment [4]; 102% in experiment [5]; 75.3% in [6]. The growth in experiment [7] was 95.3%; in experiment [8], 91%; in experiment [9], 95.9%.

For the compound `CCC(=O)c1c(C)[nH]c(C)c1C`, the growth in [1] was 94%; in experiment [2] it was 101%; in experiment [3] it was 94.6%; in experiment [4] it was 77.8%; in [5], 55.5%; in [6] it was 107%. For the same compound, the growth in experiment [7] was 56.2%; in experiment [8], 86.2%; in experiment [9], 99.2%.

`C=C1C(=O)O[C@H]2[C@H]1CC/C(COC(=O)NCc1c[nH]c3ccccc13)=C\CC[C@@]1(C)O[C@@H]21`: the growth was 68.3% in experiment [1]; 88.8% in experiment [2]; 84.5% in experiment [3]; 65.2% in experiment [4]; 74.7% in [5]; 107% in experiment [6]. For the same compound, the growth was -35.2% (active) in experiment [7], 82.5% in experiment [8], 44.6% in [9] and -20.4% (active) in experiment [10].

Regarding `Cc1cccc(C)c1NC(=O)CSC(=S)N1CCCCC1`, the growth in experiment [1] was 88.7%; in experiment [2] it was 109%; in [3] it was 82.7%; in [4], 107%; in [5] it was 106%; in experiment [6], 107%. The growth in experiment [7] is 92%; in experiment [8], 101%; in experiment [9] it was 92.6%.

As to `Cn1c2c(Cl)c(Cl)ccc2c2c(C#N)c[nH]c(=O)c21`, the growth in [1] was 91%; in experiment [2], 94.5%; in experiment [3], 129%; in experiment [4] it was 94.1%; in experiment [5], 96.2%; in experiment [6] it was 78.6%. Also, the growth is 95.5% in experiment [7], 93.3% in experiment [8], 97.4% in [9] and 115% in experiment [10].

With `COc1ccc2c(c1)c1nc3cc(C)c(C)cc3nc1n2CCN(C)C`, the growth in [1] was 1.6% (active); in experiment [2], 7.41% (active); in [3] it was 3.67% (active); in [4] it was 20.3%; in [5] it was -22% (active); in experiment [6], 41%. Further, the growth was 6.94% (active) in [7], -75% (active) in experiment [8] and -60.8% (active) in experiment [9].

Consider `CN(C)c1ccc(-c2ccc(-c3ccc(C(=N)N)c(F)c3)s2)cc1`, for which the growth in experiment [1] was -67.1% (active); in experiment [2], -60.1% (active); in experiment [3], 0.0772% (active); in experiment [4] it was -75.2% (active); in experiment [5], -77.5% (active); in experiment [6] it was -79.4% (active). For the same compound, the growth in experiment [7] is -61.4% (active); in [8], -83.2% (active); in [9] it was -93.7% (active).

`c1cc(N2CCCC2)c2nc(-c3[nH]ncc3Nc3ncnc4[nH]ccc34)[nH]c2c1`: the growth in experiment [1] is -45.3% (active); in experiment [2], -40.4% (active); in [3], -21.1% (active); in [4] it was -13.6% (active); in experiment [5], -4.99% (active); in experiment [6], -1.33% (active). For the same compound, the growth in [7] was -11.3% (active); in experiment [8], -7.17% (active); in experiment [9] it was -26.1% (active).

On to `COc1ccc(/C=C(\C#N)c2cc3ccccc3n2C(C)=O)cc1`, for which the growth was 88.3% in experiment [1]; 102% in [2]; 94.6% in experiment [3]; 93.3% in experiment [4]; 92.4% in experiment [5]; 99.2% in [6]. The growth is 70% in experiment [7], 83.5% in experiment [8] and 96.9% in [9].

For `CN(C)c1cccc2[nH]c(-c3[nH]ncc3Nc3ccnc(N)n3)nc12`, the growth was -45.1% (active) in experiment [1]; -26.6% (active) in [2]; -13.6% (active) in experiment [3]; -19.6% (active) in experiment [4]; -32.7% (active) in experiment [5]; -11.3% (active) in [6]. Moreover, the growth is -24.6% (active) in experiment [7], -7.09% (active) in experiment [8], -58% (active) in experiment [9] and -64% (active) in experiment [10].

For `Cn1cc(-c2nc(-c3c[nH]c4ncccc34)cs2)c2cc(Br)ccc21`, the growth in experiment [1] is 93.5%; in experiment [2] it was 95.7%; in [3], 76.4%; in experiment [4], 109%; in experiment [5], 81.7%; in [6], 89.1%. Moreover, the growth in experiment [7] was 86.5%; in experiment [8], 86.7%; in experiment [9] it was 80.6%; in [10], 106%.

`O=C(c1ccccc1)C(CN1CCOCC1)c1ccccc1` (configuration not stated): the growth in [1] is 65.3%; in experiment [2], 40.1%; in experiment [3], 84.7%; in experiment [4], 81%; in experiment [5], 79.4%; in experiment [6], 40.5%. In addition, the growth in [7] was -51.3% (active); in [8], 95.3%; in experiment [9], 31%; in experiment [10], 25.5%.

Take `C=C(C)[C@@H]1CC[C@]2(C=O)CC[C@]3(C)[C@H](CC[C@@H]4[C@@]5(C)C/C(=C/c6cccnc6)C(=O)C(C)(C)[C@@H]5CC[C@]43C)[C@@H]12`: the growth in experiment [1] was 75.6%; in experiment [2], 91.3%; in experiment [3], 100%; in experiment [4] it was 119%; in experiment [5], 85.7%; in experiment [6], 83.9%. Further, the growth is 72% in [7], 57.1% in [8], 101% in [9] and 95.5% in experiment [10].

Source of the values: PubChem BioAssay (NCI).
